AHR activator = activates the human aryl hydrocarbon receptor | P35869 | AHR-responsive luciferase reporter cells, luminescence | activation, % at 5 µM | actives 2.5% (n = 320,000); in the data active means activation above about 47%;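 further: 0% = vehicle wells and 100% = reference agonist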
FXN GAA850 act = activators of GAA850 frataxin (FXN) promoter; activation, % at 6 µM; AID 540364; actives 0.56% (n = 360,000); HEK293 lucGAA850 FXN promoter luciferase reporter, 24 h; percent of 10 µM SAHA response;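 active means activation above the average of all compounds screened plus 3 SD, cutoff fixed separately per campaign, cut at about 7.5% in these data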;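 further: 0% = DMSO wells and 100% = 10 µM SAHA wells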
HSF-1 act = increases HSF-1 driven luciferase reporter signal | NIH3T3-HGL HSF-1 luciferase reporter, MG132, 8 h; 100% = twice DMSO control signal | activation, % at 9 µM | actives 1.7% (n = 300,000);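 active means mean replicate activation of at least 50% with a set share of replicates each reaching 50%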;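 further: 0% = median of the neutral control wells and 100% = twice that signal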
NR0B1 inh = NR0B1 (DAX1) inhibition; P51843; HEK293 Gal4-DAX1 luciferase reporter, luminescence; inhibition, % at 6.75 µM; actives 0.99% (n = 340,000); AID 504766;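 active means inhibition above the mean over all tested compounds plus 3 SD, cut at about 4.2% in these data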;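 further: 0% = DAX1-transfected cells with DMSO and 100% = empty-vector control cells with DMSO; inhibition shows as a rise in luminescence from relieved DAX1 repression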
Target sequence (P51843 207-470 limits assumed): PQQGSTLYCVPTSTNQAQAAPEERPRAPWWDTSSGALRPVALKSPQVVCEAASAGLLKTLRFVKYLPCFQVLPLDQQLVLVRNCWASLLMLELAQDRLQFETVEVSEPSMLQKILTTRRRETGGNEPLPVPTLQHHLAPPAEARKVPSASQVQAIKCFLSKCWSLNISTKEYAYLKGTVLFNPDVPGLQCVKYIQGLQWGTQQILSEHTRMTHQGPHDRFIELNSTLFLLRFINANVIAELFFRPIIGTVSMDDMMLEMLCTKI
HSF1 inh = HSF1 inhibition. NIH3T3-HGL HSE-luciferase, MG132-induced, luminescence 8 h; hits give low values. actives 0.77% (n = 300,000). AID 2098. activity change, negative = inhibition, % at 7.5 µM (by protocol);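 active means more than half of replicate wells show activity change below -50%, luminescence cut by over half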;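 further: luciferase reports HSF-1 transcriptional activity via heat shock element; 0% = median of DMSO wells and -100% = zero luminescence signal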
An asterisk follows results filed as active; ? = inconclusive; / = no result shown. Compounds with a hit are over-represented: about 5.4% of the library has one in this group of screens.

SMILES | AHR activator | FXN GAA850 act | HSF-1 act | NR0B1 inh | HSF1 inh
Oc1c(CN2CCOCC2)cc(COCc2ccccc2)c2cccnc12 | 0 | 0 | -82 | -2 | -78*
COc1cc(C)ccc1Oc1ccc([N+](=O)[O-])cc1 | / | -1 | / | 0 | /
CN(C(=O)c1cccc(NC(=O)Cc2ccc(NC(=O)C3CCCN(C(=O)C4CCC4)C3)cc2)c1)C1CCC1 (centres undefined) | / | 0 | / | -1 | /
CCOC(=O)C(=O)NN=C(c1ccccc1)c1ccccc1 | -1 | 0 | -3 | 2 | 0
O=C(CCc1c[nH]c2ccccc12)NCCc1ccc(Cl)cc1 | 2 | -1 | 55* | 1 | 18
O=C(O)c1ccc(-n2cc(C(=O)c3ccccc3O)cn2)cc1 | 9 | 4 | -1 | 0 | -3
S=C(Nc1ccc2[nH]ccc2c1)NC1CCCCC1 | 4 | 5 | 36 | 4.7* | 29
Cc1c(C(=O)Nc2ccc(C(F)(F)F)cc2)sc2ncn(CC(=O)N3CCN(c4ccccn4)CC3)c(=O)c12 | 33 | 1 | 27 | 0 | 12
CCCSc1nnc(CNS(=O)(=O)c2ccc(C)cc2)n1C | 2 | 1 | -66 | 1 | -61*
O=C(Nc1ccccc1[N+](=O)[O-])C1COc2ccccc2O1 (centres undefined) | 5 | 7 | 42 | 8.7* | 23
CN(C(=O)Cn1nc(Cl)ccc1=O)C1CCCN(Cc2ccccc2F)C1 (centres undefined) | 2 | 1 | -9 | 1 | -5
CC(=O)Nc1ccc2nc(N)sc2c1 | 26 | 1 | -11 | 0 | -5
CCc1ccccc1Nc1ccc(C(=O)O)cc1N | 3 | 3 | 45 | 6.6* | 18
Cc1cc(-n2c(SCC(=O)NCCC3=CCCCC3)nc3n[nH]c(C)c3c2=N)ccc1Cl | 53* | -4 | 34 | 0 | 13
CCOC(=O)CNC(=O)CCc1nnc2ccc(N3CCC(C)CC3)nn12 | 0 | 0 | 29 | 0 | 5
Cc1c(=O)n(OCc2ccccn2)c2ccccc2[n+]1[O-] | 52* | 1 | -21 | 0 | -9
Nc1c(C(=O)c2ccccc2)sc2nsc(SCCN3CCOCC3)c12 | -1 | -1 | 60* | / | 24
Cc1nc2sc3c(=O)[nH]nnc3c2c(C)c1Br | 1 | 1 | 14 | 0 | 7
O=C1CC(N(Cc2ccc3c(c2)OCO3)C(=O)Nc2ccc(F)cc2)C(=O)N1c1ccccc1 (centres undefined) | 0 | -3 | 57* | 0 | 10
CC1(C(=O)NC(=S)N(CCC#N)Cc2cccnc2)CC1(Cl)Cl (centres undefined) | -3 | / | 8 | / | 4
Cc1cc(Cl)c(C(=O)Nc2cccc(C(F)(F)F)c2)c(C)n1 | 3 | -3 | 39 | -4 | 27
COc1ccc(-c2oc3ccc(-c4ccc5c(c4)OCO5)cc3c2C#CC2(O)CCCCC2)cc1 | 7 | 0 | -2 | 1 | -7
O=C(CCCCCN1C(=O)c2ccccc2C1=O)Nc1ccc(C(=O)O)cc1 | 0 | 0 | 63* | 1 | 28
CCOC(=O)c1[nH]c(C)c(C(=O)Nc2ccc3c(c2)OCCO3)c1C | 8 | -3 | -26 | -1 | -18
Cc1ccc(CNC(=O)c2cc(C)nn2-c2ccccc2)cc1 | 4 | -1 | -19 | 2 | -1
SMILES | AHR activator | FXN GAA850 act | HSF-1 act | NR0B1 inh | HSF1 inh
CN(C)CC(O)c1ccc(C=Cc2ccc(Cl)cc2)cc1 (centres undefined) | / | 3 | / | 6.4* | /
COc1cccc(-c2nc3n(n2)CCc2ccccc2-3)c1 | / | 5 | / | 4.3* | /
Cc1ccc2nc(SCn3nnc4ccccc4c3=O)[nH]c2c1 | 75* | 7 | ? | 4 | 29
Cc1cc2c(NC(=O)Nc3ccccc3)cccc2nn1 | 9 | 0 | 4 | 5.4* | 5
CCOC(=O)N1CCC(N2CC34C=CC(O3)C(C(=O)O)C4C2=O)CC1 (centres undefined) | 2 | 1 | 0 | 4.3* | -5
CC(C)CCNC(=O)CN(C(=O)CCC(=O)Nc1nccs1)c1ccc2c(c1)OCCO2 | -2 | -7 | -63 | -2 | -62*
CN1CCC(N(C)S(=O)(=O)c2ccc(NC(=O)COc3cccc(C(F)(F)F)c3)cc2)CC1 | 0 | 3 | -9 | 2 | -2
O=C(c1cc2cc(Cl)ccc2[nH]1)N1CCN(c2ccccn2)CC1 | 20 | 1 | -16 | -1 | 0
Cc1cc(C(=O)CSc2nc3ccccc3[nH]2)c(C)n1C | 3 | -2 | 71* | 1 | 38
CCN(CC)S(=O)(=O)c1cc(NC(=O)CCn2[nH]c(=O)ccc2=O)ccc1C | -1 | 2 | / | 0 | /
O=S(=O)(Nc1cccc(-c2nc3cccnc3s2)c1)c1cccs1 | 5 | 3 | -21 | -1 | 4
COc1ccc(-c2cccc(NC(=O)c3ccc4c(c3)OCO4)c2)nn1 | 65* | 1 | -3 | -2 | -2
O=C(Nc1ccc2ccccc2c1)c1ccc2[nH]c(=O)c(=O)[nH]c2c1 | 24 | 0 | -15 | 1 | 1
COc1cccc(OC)c1NC(=O)Cc1nn(C)c(=O)c2ccccc12 | 4 | 1 | -20 | -1 | 5
COc1ccc(C(=O)O/N=C(\N)c2ccccc2)cc1 | 2 | 0 | -45 | 1 | -46
Cc1ccc(-n2c(C)cc(/C=C3\NC(=O)NC3=O)c2C)c(C)c1 | 40 | 1 | 7 | -2 | 6
COc1ccc(C)cc1S(=O)(=O)NNc1nc(C)cc(C)n1 | 1 | 0 | / | 1 | /
Cc1nc(SC(C)C(=O)NCC2CCCO2)c2cc(-c3ccccc3)sc2n1 (centres undefined) | -12 | -8 | 71* | -3 | 53
CNC(=O)c1c(Cl)cnn1-c1ccc(C)cc1 | 24 | 5 | ? | 0 | 14
Cc1ccc(NC(=O)CCc2c(C)nn(-c3ccc(N4CCCCC4)nn3)c2C)cc1C | 10 | 2 | 56* | 1 | 36
CCOC(=O)[C@@H]1[C@H]2COc3cc(OC)ccc3[C@@H]2N2C(=O)N(c3ccc(F)cc3)C(=O)[C@@]12C | 1 | -1 | / | 0 | /
COc1ccc(C(=O)CC(=O)C(=O)Nc2cc(Cl)c(OC)cc2OC)cc1 | 77* | 0 | 6 | 1 | -1
CC(=O)c1cccc(NC(=O)CCC(=O)c2ccc(F)cc2)c1 | / | 1 | 29 | 0 | 7
COC(=O)c1oc2ccccc2c1NC(=O)/C=C/C(=O)O | 12 | 0 | 10 | -1 | -10
O=C(COC(=O)c1cc(=O)[nH]c2ccccc12)NC(=O)c1ccccc1 | 2 | -3 | 12 | 1 | 0
CCc1nc2sc(C(C)=O)c(N)c2c2c1CCCC2 | 9 | -1 | -21 | / | -7
Cc1nn(CC(=O)N(C)C2CCS(=O)(=O)C2)c(C)c1S(=O)(=O)N(C)C (centres undefined) | 0 | -1 | / | 0 | /
Cc1n[nH]c(=S)n1/N=C/c1ccc(-c2ccccc2[N+](=O)[O-])o1 | 60* | 3 | 31 | 2 | 11

From PubChem BioAssay
